Screens as filed in PubChem BioAssay.
Hits are enriched below; roughly 6.6% of the tested compounds scored in any of these assays.
Mdm2 MdmX PPI: human Mdm2/MdmX binding inhibition; 330,000 tested, 3% active; O15151+Q00987; SaOS-2 split-luciferase Mdm2/MdmX complementation, luminescence; AID 485346; inhibition, % at 8 µM;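 active = inhibition of at least 50% at 8 µM in the primary screen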
Target sequence (O15151 whole entry, looked up): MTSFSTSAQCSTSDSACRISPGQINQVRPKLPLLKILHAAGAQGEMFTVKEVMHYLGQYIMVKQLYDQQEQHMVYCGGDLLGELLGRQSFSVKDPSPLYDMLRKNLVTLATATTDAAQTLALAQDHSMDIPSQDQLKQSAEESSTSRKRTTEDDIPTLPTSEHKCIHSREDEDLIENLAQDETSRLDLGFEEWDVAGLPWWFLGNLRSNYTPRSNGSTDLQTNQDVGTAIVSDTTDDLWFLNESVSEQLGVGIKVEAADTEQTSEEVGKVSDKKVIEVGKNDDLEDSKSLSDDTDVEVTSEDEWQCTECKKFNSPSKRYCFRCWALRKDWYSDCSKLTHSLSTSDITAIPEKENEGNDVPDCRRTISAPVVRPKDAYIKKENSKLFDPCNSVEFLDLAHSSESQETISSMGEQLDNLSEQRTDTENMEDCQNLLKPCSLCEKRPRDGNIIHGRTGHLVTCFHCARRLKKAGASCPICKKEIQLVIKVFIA
Target sequence (Q00987 whole entry, looked up): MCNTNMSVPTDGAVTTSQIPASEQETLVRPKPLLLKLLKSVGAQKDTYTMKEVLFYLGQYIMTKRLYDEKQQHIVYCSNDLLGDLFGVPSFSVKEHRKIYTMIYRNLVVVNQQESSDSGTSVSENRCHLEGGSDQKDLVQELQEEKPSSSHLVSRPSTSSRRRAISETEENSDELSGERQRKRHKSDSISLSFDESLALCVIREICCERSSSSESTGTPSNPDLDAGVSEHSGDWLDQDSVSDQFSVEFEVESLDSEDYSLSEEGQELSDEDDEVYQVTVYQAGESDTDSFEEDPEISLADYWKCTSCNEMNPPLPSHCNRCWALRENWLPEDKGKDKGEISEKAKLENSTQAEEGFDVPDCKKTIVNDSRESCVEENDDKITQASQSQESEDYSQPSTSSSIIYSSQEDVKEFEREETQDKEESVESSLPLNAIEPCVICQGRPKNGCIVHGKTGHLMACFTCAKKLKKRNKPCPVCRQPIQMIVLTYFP
CSC inhib: blocks cancer stem cells; cancer stem cell-like cells viability, luminescence; inhibition, % at 7.5 µM; 300,000 tested, 1.1% active; in the data active = inhibition above about 75%; tested in HMLE shEcad cells
MPTP inh: inhibitors of mitochondrial permeability transition pore; isolated mouse mitochondria, Ca2+ swelling absorbance, 30 min; 360,000 tested, 1.4% active; inhibition, % at 10 µM;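 active = inhibition of 50% or more, scaled per plate between neutral and stimulator controls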
Beta cell apopt: beta cell apoptosis inhibition | 300,000 tested, 0.8% active | INS-1E cytokine-induced death, ATP luminescence, 48 h; percent of positive-control rescue, neutral wells zero | protection from apoptosis, % (concentration not given with the values);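 active = Every replicate reaches about 75%, or at least half do and their mean reaches it too, limit read from the data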;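 note: higher means more ATP so stronger rescue from cytokine killing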
GRIN3A LBD mod: NR3A (human) ligand-binding domain modulation; NR3A LBD differential scanning fluorimetry, Tm shift; 0% = protein alone, 100% = glycine-bound protein; Tm shift relative to glycine control, % at 25 µM; 340,000 tested, 2.5% active; AID 1259313;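 active = melting temperature shift of at least 10% of the positive control shift, at one fixed dose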
Gli-Sufu block: antagonists of Gli-Sufu signaling; Sufu-KO-LIGHT fibroblasts, Gli luciferase reporter luminescence; inhibition, % at 5 µM; 340,000 tested, 0.74% active;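 active = inhibition above about 55%, limit read from the data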
Mdm2 MdmX conf: confirmation of human Mdm2/MdmX interaction inhibitors | inhibition, % at 8 µM | Mdm2-MdmX binding, luminescent assay | 10,000 tested, 55% active | AID 489028 | shares compounds with Mdm2 MdmX PPI; in the data active = inhibition above about 40%
FLuc counter: inhibits full-length luciferase, flagging false Mdm2/MdmX hits; shares compounds with Mdm2 MdmX PPI; SaOS-2 full-length luciferase counterscreen, luminescence; inhibition, % at 8 µM; 6,200 tested, 77% active;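 active = mean inhibition at 8 µM reaching about 37%, which flags the compound as non-specific, limit read from the data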;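 note: p53-null SaOS-2 cells with luciferase driven by a doxycycline-inducible promoter; compound on cells about two nights before reading with doxycycline added after day one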
Numbers stand for hits; - = inactive; . = not tested or not shown.

SMILES	Mdm2 MdmX PPI	CSC inhib	MPTP inh	Beta cell apopt	GRIN3A LBD mod	Gli-Sufu block	Mdm2 MdmX conf	FLuc counter
CCOC(=O)/C=C/C(=O)Nc1ccc(Oc2ccccc2)cc1	56	-	-	-	-	-	55	-
Cc1cccc(NC(=O)CSc2nc3ccccc3nc2N2CCCCC2)c1	96	-	-	-	-	-	44	102
COc1ccccc1NC(=O)COC(=O)Cc1c[nH]c2ccccc12	-	-	-	-	-	-	.	.
NS(=O)(=O)c1ccc(CCNC(=O)COC(=O)CC(c2ccccc2)c2ccccc2)cc1	-	-	-	.	-	-	.	.
C/C(=N\NC(=O)c1ccc(CN2CCc3ccccc3C2)cc1)c1ccccc1O	55.3	-	-	-	-	-	65.1	85.2
CNCc1c(OCc2ccccc2)ccc2ccccc12	-	-	-	-	-	-	.	.
CCc1ccc(-c2cc(C)no2)cc1S(=O)(=O)N1CCN(c2ccccc2)CC1	60	-	-	-	-	-	43	47
CN1CCC(NC(=O)c2cc(-c3cccc(Br)c3)nc3ccccc23)CC1	66	-	-	-	-	-	-	65
O=C(Nc1ccc(Cl)cn1)c1ccc(-c2cc(Cl)ccc2Cl)o1	74	-	-	-	16	-	-	.
COc1cccc(-c2sc3ccccc3c2-c2ccc(OCCN3CCCCC3)cc2)c1	95	104	-	-	-	-	-	.
O=C(COC(=O)c1ccc(N2CCOCC2)c([N+](=O)[O-])c1)Nc1ccc2c(c1)OCO2	-	-	-	-	-	-	.	.
CCOc1ccc(NC(=O)C(Cc2ccccc2)N2C(=O)c3cccc4cccc(c34)C2=O)cc1 (stereo unspecified)	50	-	-	-	-	-	47	98
CS(=O)(=O)N1CCc2cc(C(=O)Nc3ccc(Cl)cc3)ccc21	-	-	-	-	-	-	.	.
CCCc1ccc(/C=C2\C(=O)c3ccccc3C(O)=C2C(=O)OCC)cc1	-	-	.	-	.	.	.	.
CC1CCN(C(=O)c2ccc(CNS(=O)(=O)c3ccc(C(C)(C)C)cc3)cc2)CC1	-	-	-	-	-	-	.	.
O=C(N/N=C/c1cc(Cl)cc([N+](=O)[O-])c1O)c1cc(-c2ccccn2)nc2ccccc12	58.6	-	-	-	-	-	-	.
CCc1ccc(NSc2ccccc2[N+](=O)[O-])cc1	50	-	-	-	-	-	42	65
C=CCOc1cccc(/C=N/NC(=O)CC(=O)NC2CCCCC2)c1	-	-	-	.	-	-	.	.
CN(Cc1cnn(-c2ccc(F)cc2)c1)C(=O)[C@H]1O[C@@H](n2cnc3c(N)ncnc32)[C@H](O)[C@@H]1O	.	.	-	.	.	.	.	.
Cc1nc2ccc(NC(=O)c3ccccc3)cc2s1	-	-	-	-	-	-	.	.
COc1cc(/C=C/[N+](=O)[O-])ccc1OC(=O)/C=C/c1ccc(F)cc1	72.8	.	-	.	-	-	71.0	50.9
O=S(=O)(c1ccc(Cl)cc1)N1CCN(Cc2ccc(O)c3ncccc23)CC1	77	89	-	86	-	-	67	-
COc1cc(/C=C/c2nc(N)nc(-c3ccccc3O)n2)cc(OC)c1OC	-	-	-	-	-	-	.	.
COc1ccc(OC)c(CN2CCN(Cc3ccc(OC)c(OC)c3OC)CC2)c1	.	.	-	.	.	.	.	.
O=C1NC[C@@H](CCCCN2CCN(CCc3ccccc3)C(=O)C2=O)N(CC2CCCCC2)C1=O	.	.	-	.	.	.	.	.
SMILES	Mdm2 MdmX PPI	CSC inhib	MPTP inh	Beta cell apopt	GRIN3A LBD mod	Gli-Sufu block	Mdm2 MdmX conf	FLuc counter
COc1ccc(C(C#N)c2nc3ccccc3nc2Cl)cc1 (stereo unspecified)	51.8	-	-	-	-	-	-	.
CCOC(=O)c1nn(-c2ccccc2)c2nnc(Cc3ccc(Cl)cc3)c(=O)n12	-	-	-	-	-	-	.	.
CCOc1ccc2nc3cc(NCc4ccc(OC)cc4)ccc3c(N)c2c1	97	121	-	-	-	64	85	-
Cc1ccccc1[C@@]1(C)ON(c2ccccc2C(F)(F)F)C1=O	80.6	-	-	-	-	-	-	.
Cc1ccc2c(c1)c1c(n2CC(O)Cn2ccnc2C)C(=O)CCC1 (stereo unspecified)	-	-	-	-	-	-	.	.
CC(=O)N1C[C@@H](CO)[C@@H](N(C)C(=O)C2CCCCC2)C[C@H]1c1ccccc1	.	.	-	.	.	.	.	.
COc1cccc(NC(=O)CN(C)C(=O)c2cc(-c3ccccc3)nc3ccccc23)c1	-	-	-	-	-	-	.	.
